Only some compounds are listed: those with a hit (about 8.7% of all), similar ones and a draw of the others.
BAZ2B block: blocks human BAZ2B | Q9UIF8 | AlphaScreen BAZ2B-H3K14Ac peptide displacement | Potency, µM (titrated, usually from 114 µM), for the others: at the highest dose activity change, negative = inhibition, hits mostly inhibitors | 360,000 compounds, 4.4% hits; also: % is scaled to controls: 0 for no effect and ±100 for the full control effect; nearly all actives have a fitted effect of over 60% in size
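AlphaScreen displacement of biotin-H3(5-23)K14Ac peptide (50 nM final) from BAZ2B (50 nM final) in PBS pH 7.4, 0.01% Tween-20; complex preformed 30 min RT, then compounds (top 110 uM) 30 min RT, beads 20 min dark.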
12-LOX inh: ALOX12 (human) lipoxygenase inhibition; P18054; purified 12hLO, xylenol orange hydroperoxide absorbance; Potency, µM (doses to about 108 µM), for inactives: at the top dose activity change, negative = inhibition, usual class: inhibitors; 580,000 compounds, 1.1% hits; AID 1671190; also: % is scaled to controls: 0 for no effect and ±100 for the full control effect
Target sequence (P18054 whole entry, looked up): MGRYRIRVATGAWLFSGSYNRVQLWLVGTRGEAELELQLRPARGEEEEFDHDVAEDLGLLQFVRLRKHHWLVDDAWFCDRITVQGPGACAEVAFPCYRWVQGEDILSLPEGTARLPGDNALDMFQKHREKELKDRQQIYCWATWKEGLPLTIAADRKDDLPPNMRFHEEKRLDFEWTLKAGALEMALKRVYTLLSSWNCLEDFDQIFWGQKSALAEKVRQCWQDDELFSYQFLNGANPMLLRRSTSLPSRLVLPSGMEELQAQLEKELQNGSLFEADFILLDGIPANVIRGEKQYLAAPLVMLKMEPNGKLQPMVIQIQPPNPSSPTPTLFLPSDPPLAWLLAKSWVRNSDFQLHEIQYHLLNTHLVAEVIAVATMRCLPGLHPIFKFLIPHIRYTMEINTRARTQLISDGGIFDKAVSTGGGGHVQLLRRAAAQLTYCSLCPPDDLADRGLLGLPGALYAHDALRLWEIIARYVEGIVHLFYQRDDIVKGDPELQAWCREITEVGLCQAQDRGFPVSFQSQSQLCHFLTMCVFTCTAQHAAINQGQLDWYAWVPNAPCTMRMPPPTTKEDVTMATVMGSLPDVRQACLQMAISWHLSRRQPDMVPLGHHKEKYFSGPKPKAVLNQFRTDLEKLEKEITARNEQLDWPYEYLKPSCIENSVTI
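Purified human 12hLO (150 nM final) in 25 mM Hepes, 0.01% Triton X-100, pH 7.0 was preincubated 15 min at room temperature with compound. Then 40 uM arachidonic acid was added, 30 min. Hydroperoxide was read by Fe-XO absorbance ratio 573/405 nm.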
JMJD2A Tudor inh: JMJD2A Tudor domain (human) inhibition; O75164; AlphaScreen JMJD2A-Tudor / H3K4me3 peptide binding; Potency, µM (titrated, usually from 114 µM), inactives show at the highest dose activity change, negative = inhibition, usual class: inhibitors; 390,000 compounds, 4.4% hits; AID 504339; also: % is scaled to controls: 0 for no effect and ±100 for the full control effect; nearly all actives have a fitted effect of over 50% in size
HP1b chromo inh: inhibitors of HP1-beta chromodomain binding to methylated histone tails; AlphaScreen HP1-beta / biotin-H3K9me3 peptide binding; P83916; Potency, µM (series often up to 114 µM), for inactives: at the highest dose activity change, negative = inhibition, usual class: inhibitors; 390,000 compounds, 0.56% hits; AID 540317; also: nearly all actives have a fitted effect of over 70% in size
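HP1-beta protein (50 nM final) preincubated 30 min at room temperature with biotinylated H3(1-18)K9me3 peptide (50 nM) in PBS pH 7.4, 0.01% Tween-20, then compound added for 30 min. AlphaScreen streptavidin donor/nickel chelate acceptor beads (10 ug/mL final), 30 min dark, luminescence read.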
G9a inh: G9a (human) methyltransferase inhibition. Q96KQ7. G9a H3K9 monomethylation, AlphaScreen, 2 h. Potency, µM (titrated, usually from 102 µM), for the others: at the highest dose activity, negative = inhibition, usual class: inhibitors. 350,000 compounds, 8.8% hits. AID 504332; also: % is scaled to controls: 0 for no effect and ±100 for the full control effect; nearly all actives have a fitted effect of over 75% in size
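AlphaScreen detection with an anti-monomethyl H3K9 antibody quantified product after a 2 h room-temperature reaction containing 500 nM biotinylated H3K9 peptide, 20 µM SAM and 20 nM enzyme, which had been preincubated 15 min with compound.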
Sfp inh: Sfp phosphopantetheinyl transferase inhibition; Potency, µM, inactives show largest response in the series, negative = inhibition, usual class: inhibitors; 310,000 compounds, 3.5% hits; Biochemical Sfp PPTase activity, qHTS; Q9F4F7; AID 1490;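 also: the enzyme is Sfp with the accession as filed and its product quenches rhodamine fluorescence; 0% = enzyme reaction without inhibitor and -100% = no enzyme wells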
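Compounds were incubated with enzyme (final 15 nM) for 15 min at room temperature before substrate addition started the reaction. Fluorescence at 525 nm excitation, 598 nm emission was recorded immediately and after 30 minutes.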
The depositor's hits bear a star; i = inactive; ? = inconclusive; / = no result given; [ ] = remark or other dose. Calls follow the shape of the dose curve; as a rule, active = well fitted curve in the direction sought with a large enough effect; inconclusive = small, poorly fitted or top-dose-only effect, or another doubt; inactive = no such curve, though single readings can be large; an effect the other way counts as inactive or inconclusive. Potency is read from the fitted curve at half-maximal effect.

SMILES	BAZ2B block	12-LOX inh	JMJD2A Tudor inh	HP1b chromo inh	G9a inh	Sfp inh
Cc1ccc(S(=O)(=O)N2CCOCC2)cc1NC(=O)COC(=O)CSc1ccc(Br)cc1C	-2%	-7%	-29%	15%	18µM*	1%
COc1ccc(CN2CCN(Cc3ccco3)CC2)c(OC)c1	40µM*	?	3.2µM*	?	40µM*	56µM*
Cc1ccc(Cn2nc(C)c(C(=O)OCC(=O)c3cc(C)n(C)c3C)c2Cl)cc1	/	-4%	/	/	/	/
CCOC(=O)c1ccccc1NC(=O)Nc1cc2c(cc1N1CCCC1)n(C)c(=O)n2C	50µM*	3%	?	15%	?	/
C=CCNC(=O)N1CC[C@H]2CC(=O)N(CCN3CCNC3=O)CC[C@H]2C1	/	32%[176 µM]	/	/	/	/
COc1ccc(CNc2nc3ccccc3n2Cc2ccc(C)cc2)cc1OC	?	10%	-34%	-2%	79µM*	11%
CC(=O)NC(=S)NNC(=O)C(c1ccccc1)c1ccccc1	7%	-20%	?	24%	11µM*	3%
Cc1ccc(Cn2c(CCNc3nc(-c4ccc(C)cc4)cs3)nc3cc(C(=O)NCCCO)ccc32)cc1	/	-11%	?	30%	/	/
C/C(N)=C(/C#N)C(=O)COC(=O)COc1ccc(Cl)cc1C	-5%	0%	-15%	5%	50µM*	14%
COC(=O)c1cccc(-n2c(CCC(=O)O)ccc2-c2ccc(OC)cc2)c1	?	-3%	-20%	12%	18µM*	/
O=c1cc(-c2ccccc2)sc2nnc(-c3ccccc3F)n12	/	23%	/	/	/	/
Cc1cc(C)cc(C(=O)NCC(=O)OCC(=O)N(C)c2ccccc2)c1	/	-7%	50µM*	-2%	6%	12%
CCOC(=O)c1ccc(N2Cc3ccccc3C2)cc1O	2%	-31%	-27%	26%	?	2%
Cc1ccc(S(=O)(=O)N2CCOCC2)cc1NC(=O)COC(=O)CNC(=O)c1ccc(C(C)(C)C)cc1	-28%	-7%	-20%	11%	50µM*	14%
COc1cc(OC)c(OC)cc1/C=C1\CC(C)C/C(=C\c2cc(OC)c(OC)cc2OC)C1=O (centres undefined)	11µM*	?	20µM*	?	32µM*	45µM*
CSc1nc(NS(=O)(=O)c2cc(Br)ccc2Br)cc(=O)[nH]1	-5%	?	-21%	-16%	56µM*	11%
C=CCSc1nc2c(c(=O)n(C)c(=O)n2C)n1Cc1ccccc1Cl	/	-4%	/	/	/	/
CCc1ccc(Nc2n[n+](C)c(-c3ccc(C(=O)O)cc3)s2)cc1	-8%	/	/	/	2%[12.7 µM]	11%
COc1ccccc1CNC(=O)Cn1ccc2ccccc21	/	40%	/	/	/	/
Cc1ccc2c(CSc3nnc(C4CC4)n3N)cc(=O)oc2c1	21%	6%	-15%	34%	50µM*	12%
S=c1[nH]nc(-c2ccco2)n1C1CCCCC1	-12%	?	3.2µM*	?	2µM*	-20%
Cc1ccsc1C(=O)N1CCN(S(=O)(=O)c2cccs2)CC1	3%	i	9%	22%	2%	16%
N#Cc1cccc(CN2CCOC[C@H]2c2ncc(-c3ccc(C(F)(F)F)cc3)[nH]2)c1	/	-13%[176 µM]	/	/	/	/
O=c1c2cc(-c3ccc(F)cc3)nn2ccn1CC(O)c1ccc(F)cc1 (centres undefined)	/	-5%	/	/	/	/
Cc1ccc(C(C)(C)C)c(OCCN2CCCC2)c1	50µM*	?	4µM*	-15%	3.5µM*	-23%
SMILES	BAZ2B block	12-LOX inh	JMJD2A Tudor inh	HP1b chromo inh	G9a inh	Sfp inh
CCOCCOC1CCN(S(=O)(=O)c2cnn(CC)c2)CC1	/	5%	/	/	/	/
COc1ccc(NC(=O)c2c(NCc3cccs3)sc3c2CCCCC3)cc1	40µM*	?	50µM*	-5%	7.9µM*	/
COc1ccccc1C(=O)N/C(=C/c1ccc(Br)cc1)C(=O)N1CCCC1	-15%	-20%	50µM*	-19%	14%	-11%
O=[N+]([O-])c1ccc(Nc2ccccc2)c2nonc12	40µM*	3%	56µM*	?	45µM*	-8%
Cc1oc(-c2ccc(C(=O)NCCCN3CCOCC3)cc2)nc1CS(=O)(=O)c1ccccc1	/	0%	/	/	/	/
CCCN1C(=O)/C(=C/c2ccc(C)s2)SC1=Nc1ccc(OC)cc1	?	0%	?	-18%	-49%	-4%
COc1ccc(NC(=S)NC(NC(=O)c2cccc(Cl)c2)C(Cl)(Cl)Cl)c([N+](=O)[O-])c1 (centres undefined)	?	?	22µM*	?	?	16%
COc1ccc(C(=O)NC(=S)NC2CCSC2=O)cc1 (centres undefined)	-5%	-24%	-12%	32%	10µM*	5%
CCc1nc(NCc2cccnc2)c2oc3ccccc3c2n1	-35%	?	-33%	23%	50µM*	-1%
COc1ccccc1CN(Cc1cc2c(C)ccc(C)c2[nH]c1=O)Cc1nnnn1Cc1ccco1	-33%	?	-22%	14%	13µM*	20µM*
CCOC(=O)C1=C(CC)OC(N)=C(C#N)C1c1cccs1 (centres undefined)	-24%	?	-16%	21%	50µM*	-8%
COc1ccc(C(=O)Nc2cc(C)on2)cc1[N+](=O)[O-]	9%	-27%	-3%	20%	48%	-6%
Cc1nc(S/C(=C/c2ccc(-c3cc(Cl)ccc3C)o2)C(=O)O)n[nH]1	-33%	6%	45µM*	13%	/	?
COc1ccc(S(=O)(=O)Nc2ccccc2CCc2nc3ccccc3n2C)cc1OC	/	6%	/	/	/	/
Cc1noc(C)c1S(=O)(=O)N1CCC2(C1)C(=O)N(c1ccccc1)c1ccccc12 (centres undefined)	/	-2%[6.33 µM]	/	/	/	/
CCOc1cc(CO)cc(Br)c1OCC(=O)O	/	13%	-26%	27%	/	/
CCOc1ccccc1NC(=O)c1c(NC(=O)c2ccncc2)sc2c1CCC(C(C)(C)C)C2 (centres undefined)	-14%	-23%	5%	50%	-41%[59 µM]	/
ClC(/C=N/N1CCN(Cc2ccccc2)CC1)=C/c1ccccc1	/	-29%	/	/	/	/
COc1ccc(C(CC(=O)NCc2ccccc2)Sc2n[nH]c(-c3ccccc3)n2)cc1 (centres undefined)	4%	6%	-9%	43%	1%	9%
